From PubChem BioAssay (NCATS)
Activity calls are given as the source filed them. The rule behind the calls is not given here.

Test system: HIV-1 nucleocapsid protein NCp7 (binding to TG oligonucleotide)
Assay: HIV Nucleocapsid (AID 346);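 note: potency is for inhibitors that block NC binding and lower polarization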
Settings: HIV-1 NC / fluorescein-TGTGTGTG probe, fluorescence polarization
Procedure: NCGC Assay Overview: HIV-1 nucleocapsid protein (HIV-1 NC) is a small (6.5 kDa) basic zinc-finger protein which participates in packaging of viral genomic RNA. The spacing and metal-chelating residues (3 Cys, 1 His) of the Cys-X2-Cys-X4-His-X4-Cys Zn fingers are conserved among all known retroviruses (J. Med. Chem. 1998, 41, 1371-1381). HIV-1 NC was assayed for its binding to the consensus sequence single-stranded 5'-TGTGTGTG. […] High salt was included to increase the stringency of binding and inhibitor screen. Reducing agents and zinc were present to stabilize the nucleocapsid zinc-finger protein.
NCGC Assay Protocol Summary: Buffer. Hepes pH 7.5, 250mM NaCl, 1uM ZnCl2. 0.004% polyethylene glycol 20000. TCEP (100 uM) and 2-Mercaptoethanol (5 mM), added fresh the day of the experiment. Reagents/Controls. 10 nM TG4xF only in columns 3 and 4 as negative control. 10 nM TG4xF/100 nM HIV-1 NC in columns 1, 2, 5-48. Titration of control compound NSC-13778 (from 20 mM, then 1:2) pin-transferred to column 2. Assay Steps. Two uL of reagents were dispensed to 1536-well Kalypsys black plates. The plates were centrifuged for 1 min at 1000 rpm. Compounds and controls (20 nL) were transferred via Kalypsys PinTool. The plates were incubated for 1 hr at room temperature, and then read on ViewLux (Perkin-Elmer). High-throughput CCD imager using fluorescein polarization filter set and 45 seconds exposure time.
Potency is the fitted concentration of half-maximal effect.

Q: How did the Potency turn out when `CN(C)C(=O)c1ccc(-c2cncnc2N(C)Cc2ccco2)cc1` was run?
A: Its Potency is > 20 µM (inactive).

Q: How did the Potency turn out when `COc1ccc(-c2nc3cnc(N4CCOCC4)nc3n(CCC#N)c2=O)cc1` was run?
A: The Potency was > 20 µM (inactive).

Q: For `COc1ccccc1-c1nccc(NCc2cccc(C)c2)n1`, which Potency is on record?
A: Its Potency is > 20 µM (inactive).

Q: How did the Potency turn out when `COCCNc1ncnc2ccc(-c3ccc(C(=O)N(C)C)cc3)cc12` was run?
A: Its Potency is > 20 µM (inactive).

Q: `COc1ncc2nc(-c3cccs3)c(=O)n(CCC#N)c2n1` was tested. Which Potency did it give?
A: The Potency was > 20 µM (inactive).

Q: How did the Potency turn out when `COCCNc1nc(-c2ccccc2CN(C)C)nc2ccccc12` was run?
A: Its Potency is > 20 µM (inactive).

Q: Which Potency does the source give for `COC(=O)N1CCC[C@@]2(CCN(C(=O)Nc3cccc(C#N)c3)C2)C1` here?
A: Its Potency is > 4 µM (inactive).

Q: With `Cc1noc(C)c1C(=O)N1CCC2(CCCN(C(=O)Nc3ccccc3)C2)CC1` as the compound, how does the Potency read?
A: The Potency was > 20 µM (inactive).

Q: For `COCCn1c(=O)cnc2cnc(Oc3ccc(OC)cc3)nc21`, which Potency is on record?
A: Its Potency is > 20 µM (inactive).

Q: Which Potency does the source give for `Cc1noc(C)c1-c1cncnc1N(C)Cc1ccco1` here?
A: Its Potency is > 20 µM (inactive).

Q: Which Potency does the source give for `COc1ccc(-n2c(=O)c(-c3ccc(Cl)cc3)nc3cnc(N(C)C)nc32)cc1` here?
A: The Potency was > 20 µM (inactive).

Q: For `COc1cccc(-c2cc(NCc3ccc(OC)cc3OC)ncn2)c1`, which Potency is on record?
A: The Potency was > 20 µM (inactive).

Q: How did the Potency turn out when `COCCn1c(=O)c(-c2ccc(F)cc2)nc2cnc(Nc3cccc(OC)c3)nc21` was run?
A: Its Potency is > 20 µM (inactive).

Q: Which Potency does the source give for `COCC(=O)N1CCC2(CC1)CCN(c1ncccn1)CC2` here?
A: Its Potency is > 20 µM (inactive).

Q: `FC(F)(F)c1ccccc1-c1nccc(NCc2cccs2)n1` was tested. Which Potency did it give?
A: The Potency was > 20 µM (inactive).

Q: With `O=C(c1cccc(F)c1)N1CCC2(CC1)CN(c1ccccn1)C2` as the compound, how does the Potency read?
A: Its Potency is > 20 µM (inactive).

Q: `COCCNc1cc(-c2ccccc2C(F)(F)F)ncn1` was tested. Which Potency did it give?
A: Its Potency is > 20 µM (inactive).

Q: With `O=C(c1cccc(F)c1)N1CCC2(CC1)CCN(c1ccccn1)CC2` as the compound, how does the Potency read?
A: Its Potency is > 20 µM (inactive).

Q: With `COCC(=O)N1CCC[C@@]2(CCN(c3ncccn3)C2)C1` as the compound, how does the Potency read?
A: The Potency was > 20 µM (inactive).

Q: For `O=S(=O)(c1ccccc1)N1CCC2(CCN(Cc3ccncc3)CC2)CC1`, which Potency is on record?
A: Its Potency is > 20 µM (inactive).

Q: With `O=S(=O)(c1ccccc1)N1CCC[C@@]2(CCN(c3ncccn3)C2)C1` as the compound, how does the Potency read?
A: The Potency was > 20 µM (inactive).

Q: How did the Potency turn out when `COc1cccc(Cn2c(=O)c(-c3cccs3)nc3cnc(N4CCOCC4)nc32)c1` was run?
A: The Potency was > 20 µM (inactive).

Q: For `Cc1noc(C)c1C(=O)N1CCC2(CC1)CN(C(=O)Nc1cccc(F)c1)C2`, which Potency is on record?
A: Its Potency is > 20 µM (inactive).

Q: With `CN(C)c1ncc2ncc(=O)n(C[C@H]3CCCO3)c2n1` as the compound, how does the Potency read?
A: Its Potency is > 20 µM (inactive).

Q: How did the Potency turn out when `COc1ccc2[nH]cc(CCNc3ccnc(-c4ccoc4)n3)c2c1` was run?
A: The Potency was > 20 µM (inactive).

Q: Which Potency does the source give for `CN(C)c1ccc(-c2cncnc2Nc2ccc(F)cc2)cc1` here?
A: Its Potency is > 20 µM (inactive).

Q: `Cn1cccc1C(=O)N1CCC2(CC1)CCN(c1ccncc1)CC2` was tested. Which Potency did it give?
A: Its Potency is > 20 µM (inactive).

Q: With `Cc1nc2cnc(Nc3ccccc3)nc2n(C2CC2)c1=O` as the compound, how does the Potency read?
A: The Potency was > 20 µM (inactive).

Q: Which Potency does the source give for `O=C(c1cnccn1)N1CCC2(CC1)CN(Cc1nccs1)C2` here?
A: The Potency was > 20 µM (inactive).

Q: Which Potency does the source give for `N#Cc1cccc(NC(=O)N2CC[C@@]3(CCCN(C(=O)c4csnn4)C3)C2)c1` here?
A: The Potency was > 20 µM (inactive).

Q: For `CS(=O)(=O)Nc1cccc(-c2ccc3ncnc(Nc4ccccc4)c3c2)c1`, which Potency is on record?
A: The Potency was > 20 µM (inactive).

Q: For `COCCn1c(=O)c(-c2cccs2)nc2cnc(N3CCNCC3)nc21`, which Potency is on record?
A: The Potency was 13 µM (inactive).

Q: Which Potency does the source give for `COc1ccc(NC(=O)N2CCC3(CC2)CCN(C(=O)c2cccn2C)CC3)cc1` here?
A: Its Potency is > 20 µM (inactive).

Q: `CN1CCCC2(CCN(C(=O)c3cccn3C)CC2)C1` was tested. Which Potency did it give?
A: The Potency was > 20 µM (inactive).

Q: For `COc1ccc2[nH]cc(CCNc3ncncc3-c3ccccc3CN(C)C)c2c1`, which Potency is on record?
A: Its Potency is > 20 µM (inactive).

Q: With `CS(=O)(=O)N1CCC2(CC1)CN(Cc1cc(C(F)(F)F)cc(C(F)(F)F)c1)C2` as the compound, how does the Potency read?
A: The Potency was > 20 µM (inactive).

Q: With `Cn1cccc1C(=O)N1CCC2(CC1)CN(c1cccc(-c3ccccc3)c1)C2` as the compound, how does the Potency read?
A: Its Potency is > 20 µM (inactive).

Q: Which Potency does the source give for `COc1ncc2nc(C)c(=O)n(-c3ccccc3)c2n1` here?
A: Its Potency is > 20 µM (inactive).

Q: Which Potency does the source give for `COc1ccc(Oc2ncc3nc(-c4cn(C)c5ccccc45)c(=O)n(C)c3n2)cc1` here?
A: The Potency was > 20 µM (inactive).

Q: How did the Potency turn out when `COCC(=O)N1CCC2(CCCN(c3ccccn3)C2)CC1` was run?
A: The Potency was > 20 µM (inactive).
